HCV inhibitor: inhibitors of hepatitis C virus infection; Potency, µM (doses to about 41.8 µM), for inactives: at the highest dose activity change, negative = inhibition, hits mostly inhibitors; 3.4% of 340,000 active; Huh7.5.1 HCVcc-Cre infection, luciferase reporter, 44 h; also: potency is read from the fitted curve at half-maximal effect
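Infectious HCV cell culture screen: compound-treated cells (1,000/well, pre-plated 4 h) are infected with HCVcc-Cre at roughly 0.5 moi and grown 44 h. Infection is quantified by luciferase signal after 15 min substrate incubation at room temperature.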
LASV entry inh: blocks Lassa virus binding to or entry into cells. Potency, µM (titrated, usually from 37.9 µM), for the others: at the highest dose activity change, negative = inhibition, actives largely listed as inhibitors. AID 540256. Lassa virus pseudotype entry inhibition, cell reporter. 1.2% of 300,000 active; calls by dose curve; tested in HEK293 cells; also: potency is read from the fitted curve at half-maximal effect; nearly all actives have a fitted effect of over 50% in size
HCMV inh: human cytomegalovirus inhibition | HFF cells, HCMV-luciferase reporter, 72 h; active compounds read low | activity change, negative = inhibition, % at 57.5 µM | 4.5% of 410,000 active | AID 1259415; in the data active = activity change below about -60%; inconclusive = no clear call, values can overlap the other calls; inactive = above about -39%
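HFF cells seeded 16 h at 37C, treated with compounds, infected with luciferase-reporter HCMV at MOI 1 PFU/cell; luciferase read at 72 h post infection, normalized to buffer-only and Salinomycin controls.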
MARV entry inh: inhibitors of Marburg virus binding or cell entry. Marburg virus pseudotyped entry inhibition, cell reporter. Potency, µM (doses to about 37.8 µM), inactives show top-dose activity change, negative = inhibition, hits mostly inhibitors. 1.8% of 300,000 active. AID 540276; calls by dose curve; tested in HEK293 cells; also: potency is read from the fitted curve at half-maximal effect
FMDV antiviral: blocks foot and mouth disease virus; Potency, µM (top dose mostly 57.9 µM), for the others: top-dose activity change, negative = inhibition, hits mostly inhibitors; 1.2% of 410,000 active; FMDV antiviral cell-based qHTS; calls by dose curve; tested in HEK293T cells; also: read-out not given here; potency is read from the fitted curve at half-maximal effect; nearly all actives have a fitted effect of over 45% in size
FBPA Giardia inh: inhibitors of Giardia lamblia fructose-1,6-bisphosphate aldolase; A8B2U2; purified Giardia FBPA; Potency, µM (top dose mostly 59.6 µM), for the others: at the highest dose activity, negative = inhibition, actives largely listed as inhibitors; 0.71% of 290,000 active; AID 2451; also: potency is read from the fitted curve at half-maximal effect; nearly all actives have a fitted effect of over 55% in size
Target sequence (A8B2U2 whole entry, looked up): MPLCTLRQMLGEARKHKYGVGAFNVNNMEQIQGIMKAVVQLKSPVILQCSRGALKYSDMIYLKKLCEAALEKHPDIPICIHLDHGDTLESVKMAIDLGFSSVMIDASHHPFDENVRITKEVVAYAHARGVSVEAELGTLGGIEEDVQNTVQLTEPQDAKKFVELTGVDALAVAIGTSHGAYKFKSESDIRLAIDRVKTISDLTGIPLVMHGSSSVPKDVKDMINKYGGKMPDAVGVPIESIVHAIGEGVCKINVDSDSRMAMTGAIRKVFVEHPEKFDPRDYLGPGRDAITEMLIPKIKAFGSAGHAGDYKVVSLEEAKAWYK
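Giardia FBPA (40 nM reagent) was preincubated 10 min at RT with compound (up to 57.5 uM final), then substrate plus GAPDH/TPI/NAD/arsenate coupling system with diaphorase/resazurin was added; resorufin fluorescence (525/598 nm) was read after 20 min.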
Active calls of the source: *; ? = inconclusive; nt = not tested or not shown; [ ] = remark or other dose. Sampled rows, rich in hits. Any-hit rate of the full collection: about 8.3%. Unless noted, calls follow the shape of the dose curve; as a rule, active = well fitted curve in the direction sought with a large enough effect; inconclusive = small, poorly fitted or top-dose-only effect, or another doubt; inactive = no such curve, though single readings can be large; an effect the other way counts as inactive or inconclusive. % is scaled to controls: 0 for no effect and ±100 for the full control effect.

SMILES	HCV inhibitor	LASV entry inh	HCMV inh	MARV entry inh	FMDV antiviral	FBPA Giardia inh
COc1ccc(NS(=O)(=O)c2ccc3nc(COc4ccc(C#N)cc4)[nH]c3c2)cc1	12.6µM*	-8.3%	-12.6	-31.0%	-17.1%	13.4%
Cc1cc(N2CCN(C)CC2)nc2ccc(NC(=O)Nc3cccc(Cl)c3)cc12	nt	?	-98.9*	nt	3.5%	nt
COc1cc(NC(=O)N2CCN(c3cc(-c4noc(C)n4)ccc3C)CC2)cc(OC)c1OC	nt	-1.3%[46.1 µM]	-6.5	nt	-2.0%	nt
COCCNc1nnc(SC(C)C(=O)Nc2ccc(-c3nc4ccc(C)cc4s3)cc2)s1 (stereo not drawn)	6.31µM*	?	29.9	?	-19.7%	-0.6%
O=C(N/N=C/c1cccs1)c1cccc(S(=O)(=O)Nc2ccc(Cl)cc2)c1	-16.0%	-5.6%	-64.7*	22.2%[46.1 µM]	25.4%	6.3%
COc1cccc(C(=O)C(=O)NC(C)(C)C)c1	nt	nt	38.3	nt	nt	nt
Cc1ncc2c(c1CNC(=O)c1cncs1)CCN(C(=O)c1cccc(-c3cccc(F)c3)c1)C2	nt	nt	nt	nt	-3.8%	nt
COc1ccc(Br)cc1C(=O)Nc1cccc2ncccc12	10µM*	17.4%	-39.2	?	-0.7%	-2.6%
CCCOc1ccc(C(=O)C(CN2CCCC2)c2ccccc2)cc1 (stereo not drawn)	?	?	-81.8*	?	17.8µM*	2.8%
Cc1ccc(NC(=O)c2ccc3c(c2)OCCO3)cc1S(=O)(=O)Nc1cccc(Cl)c1	10µM*	?	-33.4	?	9.8%	-7.8%
O=C(Nc1ccc2nc(SCC(=O)N3CCCc4ccccc43)sc2c1)c1cccc(Cl)c1	nt	-10.8%[46.1 µM]	48.5	?	-20.4%	nt
Cc1cc(C)c(C)c(S(=O)(=O)ON2C(=O)c3ccccc3C2=O)c1C	?	?	-75.5*	?	?	nt
O=C(Nc1ccccn1)c1onc2c1CCCC2	15.5%	7.31µM*	?	?	14.1µM*	-3.9%
CC(C)NC(=O)OC[C@@H]1CSCCS(=O)(=O)N1	nt	?	-7.6	nt	nt	nt
O=C(c1ccc(S(=O)(=O)Cc2ccccc2Cl)c([N+](=O)[O-])c1)N1CCOCC1	-13.1%	?	-69.2*	?	?	-1.9%
Cn1c(=O)c2ncn(CC(=O)Nc3cccc(-c4nc5ccccc5s4)c3)c2n(C)c1=O	10µM*	?	10.6	?	15.4%	2.4%
O=C(c1ccc(-c2ccccc2)c(F)c1)C1CCCN(CCO)C1 (stereo not drawn)	11.2µM*	-19.6%	-31.4	?	5.0%	4.0%
CCN(c1ccccc1)S(=O)(=O)c1ccc(C(=O)Nc2cccc(C)n2)cc1	11.2µM*	nt	19.4	nt	?	nt
C/C(=N\Nc1nc2ccccc2s1)c1ccc(Br)s1	11.2µM*	?	-19.6	?	?	-14.6%
CCN1CCN(c2ncc(C(=O)Nc3ccccc3C(=O)OC)c3ccccc23)CC1	7.94µM*	?	-7.3	12.6µM*	-17.1%	nt
O=[N+]([O-])c1cccc(/C=N/Nc2nc(N3CCOCC3)nc(N3CCOCC3)n2)c1	-3.4%	-1.4%	-92.6*	?	-21.3%	1.0%
Fc1ccc(Nc2ccnc(-c3ccc4c(c3)OCO4)n2)cc1	nt	nt	nt	nt	16.0%	-6.7%
CCOc1cc(C(=O)Nc2ccc3nc(N4CCN(C)CC4)cc(C)c3c2)cc(OCC)c1OCC	nt	-20.2%[46.1 µM]	-65.7*	5.62µM*	-29.0%	nt
CC(Sc1nnc(C2CC2)n1C1CC1)C(=O)c1ccc(Br)cc1 (stereo not drawn)	20.8%	-0.7%	-62.1*	-12.4%	-8.2%	nt
COCCn1c(=O)c(-c2cn(C)c3ccccc23)nc2cnc(N3CCNCC3)nc21	nt	nt	nt	nt	-13.4%	-5.3%
SMILES	HCV inhibitor	LASV entry inh	HCMV inh	MARV entry inh	FMDV antiviral	FBPA Giardia inh
Cc1cccc(N2CCN(c3nc4ccc(C)cc4n4cnnc34)CC2C)c1 (stereo not drawn)	nt	nt	-27.2	2.9%[46.1 µM]	-27.5%	nt
CCOC(=O)c1[nH]c(C)c(C(=O)c2cc(F)ccc2F)c1C	?	-16.1%	-85.7*	?	9.8%	-1.5%
Cc1ccc(NC(=O)CSc2nc(-c3cccs3)cc(C(F)(F)F)n2)cc1C	nt	?	-19.2	?	-23.5%	nt
Cc1cc(C)cc(Nc2cc(C(=O)NCc3ccccc3)c3ccccc3n2)c1	nt	-1.3%[46.1 µM]	-18.2	?	12.1%	nt
O=C(Cc1cccs1)Nc1nc2c(ccc3ccccc32)s1	?	7.94µM*	63.1	?	-23.9%	-22.9%
c1ccc(C(CN2CCOCC2)c2ccccc2)cc1	16.8%	-1.5%	40.4	20.3%	3.8%	?
Cc1ccc(C)c(NC(=O)CSc2n[nH]c(-c3ccccn3)n2)c1	?	?	?	?	18.8%	?
COc1cc(C2c3cc4c(cc3OC(N3CCCCC3)C2C)OCO4)cc(OC)c1O (stereo not drawn)	-15.6%	?	-5.0	-24.5%	-19.3%	nt
CC(C)(C)c1ccc(CC(=O)N2CCC2(C)C(=O)Nc2cnc3ccccc3c2)cc1 (stereo not drawn)	nt	nt	?	nt	20µM*	nt
Cc1c(C(=O)N(C)C)sc2c1c(=O)n(-c1ccc(Cl)c(Cl)c1)c(=O)n2CC(=O)N1CCCCC1C (stereo not drawn)	nt	?	94.9	nt	-12.2%	nt
CCC1(C)SC(NC(C)=O)=NN1C(C)=O (stereo not drawn)	-10.6%	4.3%	-13.5	-4.1%[46.1 µM]	-10.7%	0.4%
CCCn1c(-c2ccc(F)cc2)nc2c(NCCN(C)C)nc(C)nc21	nt	nt	nt	nt	nt	2.7%
C=CCOc1ccccc1OCC(O)CNC(C)C (stereo not drawn)	1µM*	nt	-21.9	nt	-12.1%	nt
CCC(=NCc1ccco1)c1c(O)n(-c2ccc(C)cc2)c(=O)[nH]c1=O	7.4%	0.58µM*	-9.4	?	-17.0%	0.8%
Cc1cc(/C=N\NC(=O)COc2cccc3cccnc23)c(C)n1-c1ccc(Br)cc1	?	-11.7%	?	-44.3%	-19.5%	-0.3%
CCOC(=O)[C@@H](C)N1[C@@H](C)[C@H](c2ccccc2)Oc2ccc(Cl)cc2S1(=O)=O	nt	nt	-12.3	nt	nt	nt
CCN1C(=NCCCOC(C)C)N[C@H](c2ccccc2)[C@H](C(=O)OC)[C@H]1C	nt	?	nt	0.1%[14.2 µM]	nt	nt
Cc1c(C(=O)NCC2CCCN(C)C2)cnn1-c1ncc2c(n1)-c1ccccc1CCC2 (stereo not drawn)	nt	nt	nt	nt	0.2%	nt
Cc1ccc(NC(=O)Cc2noc3ccccc23)c(C)c1	27.1%	18.7%	-31.8	28.0%	28.4%	-1.4%
O=[N+]([O-])c1ccc(S(=O)(=O)N2CCN=C2SCc2cccnc2)cc1	-0.4%	?	-72.8*	1.6%[46.1 µM]	0.0%	-5.7%
Cc1c(/C=N/NC(=O)COc2ccccc2[N+](=O)[O-])c2ccccc2n1C	?	-3.6%	13.1	-23.4%	-14.7%	-2.1%
CC(=O)NCCc1ccc(S(=O)(=O)Nc2ccc3c(c2)OCCO3)cc1	-4.2%	-3.7%[46.1 µM]	-63.6*	9.0%[46.1 µM]	-2.3%	nt

Assay outcomes (PubChem)
